Laboratory results taken from the supplement of paper PMC8728848.
About 410 targets per protein were measured; listed, in parts, are those with the strongest signals and a random draw of the rest.

How the values were obtained:
Test in all cases: glycan array binding signal (z-score within array); higher = stronger binding
Details in all cases: glycan notation: IUPAC condensed, linker removed
[1] = target: Neu5Ac(a2-3)Gal(b1-3)GlcNAc(b1-2)[Neu5Ac(a2-3)Gal(b1-3)GlcNAc(b1-4)]Man(a1-6)[Neu5Ac(a2-3)Gal(b1-3)GlcNAc(b1-2)Man(a1-3)]Man(b1-4)GlcNAc(b1-4)GlcNAc
Procedure, shortened: (§1)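 The Consortium for Functional Glycomics database supplied 3228 glycan arrays, of which those lacking an available protein sequence were dropped. The binding signal, a within-array Z-score, was averaged across arrays of the same protein sequence and across linkers. Negative scores can be read as non-binding.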

[2] = target: Neu5Ac(a2-3)Gal(b1-3)[Neu5Ac(a2-6)]GalNAc
Procedure, shortened: as §1

[3] = target: Neu5Ac(a2-3)Gal(b1-4)GlcNAc(b1-3)Gal
Procedure, shortened: as §1

[4] = target: Neu5Ac(a2-3)Gal6S(b1-4)GlcNAc
Procedure, shortened: as §1

[5] = target: Neu5Ac(a2-6)Gal(b1-4)GlcNAc(b1-3)Gal(b1-4)GlcNAc(b1-2)Man(a1-3)[Neu5Ac(a2-6)Gal(b1-4)GlcNAc(b1-3)Gal(b1-4)GlcNAc(b1-2)Man(a1-6)]GalNAc
Procedure, shortened: as §1

[6] = target: Neu5Ac(a2-6)Gal(b1-4)GlcNAc6S
Procedure, shortened: as §1

[7] = target: Neu5Gc(a2-3)Gal(b1-4)GlcNAc(b1-3)Gal(b1-4)GlcNAc(b1-2)Man(a1-3)[Neu5Gc(a2-3)Gal(b1-4)GlcNAc(b1-3)Gal(b1-4)GlcNAc(b1-2)Man(a1-6)]Man(b1-4)GlcNAc(b1-4)GlcNAc
Procedure, shortened: as §1

[8] = target: Neu5Gc(b2-6)Gal(b1-4)GlcNAc
Procedure, shortened: as §1

B1: MUB70 (Lactobacillus reuteri) (protein)
chain: CVHVQYIDGETDQMLRQDDLDGYTDETIPYSTAEGIKKFEGDGYELFKDNFPAGEKFDNDDTNDQFYTVIF
[1]
  glycan array binding signal (z-score): 6.11
[2]
  glycan array binding signal (z-score): 1.18
[3]
  glycan array binding signal (z-score): 0.155
[4]
  glycan array binding signal (z-score): -0.909
[5]
  glycan array binding signal (z-score): 0.348
[6]
  glycan array binding signal (z-score): 2.67
[7]
  glycan array binding signal (z-score): 1.95
[8]
  glycan array binding signal (z-score): 0.109
